Results taken from the supplement of paper PMC4466140.

The binders below were run against AgAbp1 (assay: SPOT peptide array binding signal intensity (averaged, normalized) (arbitrary units (background-subtracted, floor 0; scale differs between SH3 domains)); higher = stronger binding of the SH3 domain to the peptide).
Summary of the method: (§1)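 Spot intensities were captured after detection with anti-GST antibody, an HRP-linked anti-mouse secondary and luminol, and quantified with Genespotter. The probes were GST-fused SH3 domains from four yeast species, produced in E. coli BL21(DE3), purified on glutathione Sepharose and incubated at 10 μg/ml overnight at 4°C on cellulose-bound synthetic 15-mer peptides with cysteines replaced by serines. Binding signal is the normalized, background-subtracted spot intensity averaged over replicates, and its arbitrary units differ between domains.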

| Binder | SPOT peptide array binding signal intensity |
| --- | --- |
| FSRRQSMDIPSKNRN | 114 |

These binders were tested against AgBbc1 in the same assay as above.
Summary of the method: as §1

| Binder | SPOT peptide array binding signal intensity |
| --- | --- |
| FSRRQSMDIPSKNRN | 69.8 |

These binders were tested against AgBem1-D1 in the same assay as above.
Summary of the method: as §1

| Binder | SPOT peptide array binding signal intensity |
| --- | --- |
| FSRRQSMDIPSKNRN | 557 |

What follows are binders tested against AgBzz1-D1 in the same assay as above.
Summary of the method: as §1

| Binder | SPOT peptide array binding signal intensity |
| --- | --- |
| FSRRQSMDIPSKNRN | 33 |

These binders were tested against AgBzz1-D2 in the same assay as above.
Summary of the method: as §1

| Binder | SPOT peptide array binding signal intensity |
| --- | --- |
| FSRRQSMDIPSKNRN | 78.5 |

These binders were tested against AgCyk3 in the same assay as above.
Summary of the method: as §1

| Binder | SPOT peptide array binding signal intensity |
| --- | --- |
| FSRRQSMDIPSKNRN | 3 |

Each binder was assayed against AgFus1 in the same assay as above.
Summary of the method: as §1

| Binder | SPOT peptide array binding signal intensity |
| --- | --- |
| FSRRQSMDIPSKNRN | 248 |

These binders were tested against AgHof1 in the same assay as above.
Summary of the method: as §1

| Binder | SPOT peptide array binding signal intensity |
| --- | --- |
| FSRRQSMDIPSKNRN | 67.5 |

The binders below were run against AgHse1 in the same assay as above.
Summary of the method: as §1

| Binder | SPOT peptide array binding signal intensity |
| --- | --- |
| FSRRQSMDIPSKNRN | 550 |

What follows are binders tested against AgLsb1 in the same assay as above.
Summary of the method: as §1

| Binder | SPOT peptide array binding signal intensity |
| --- | --- |
| FSRRQSMDIPSKNRN | 15 |

These binders were tested against AgLsb4 in the same assay as above.
Summary of the method: as §1

| Binder | SPOT peptide array binding signal intensity |
| --- | --- |
| FSRRQSMDIPSKNRN | 24 |

What follows are binders tested against AgMyo5 in the same assay as above.
Summary of the method: as §1

| Binder | SPOT peptide array binding signal intensity |
| --- | --- |
| FSRRQSMDIPSKNRN | 16 |

The binders below were run against AgNbp2 in the same assay as above.
Summary of the method: as §1

| Binder | SPOT peptide array binding signal intensity |
| --- | --- |
| FSRRQSMDIPSKNRN | 660 |

What follows are binders tested against AgRvs167 in the same assay as above.
Summary of the method: as §1

| Binder | SPOT peptide array binding signal intensity |
| --- | --- |
| FSRRQSMDIPSKNRN | 4.17 |

The binders below were run against AgSho1 in the same assay as above.
Summary of the method: as §1

| Binder | SPOT peptide array binding signal intensity |
| --- | --- |
| FSRRQSMDIPSKNRN | 115 |

The binders below were run against AgSla1-D1-D2 in the same assay as above.
Summary of the method: as §1

| Binder | SPOT peptide array binding signal intensity |
| --- | --- |
| FSRRQSMDIPSKNRN | 54 |

What follows are binders tested against AgSla1-D3 in the same assay as above.
Summary of the method: as §1

| Binder | SPOT peptide array binding signal intensity |
| --- | --- |
| FSRRQSMDIPSKNRN | 11 |

Each binder was assayed against CaAbp1-D1 in the same assay as above.
Summary of the method: as §1

| Binder | SPOT peptide array binding signal intensity |
| --- | --- |
| FSRRQSMDIPSKNRN | 266 |

The binders below were run against CaAbp1-D2 in the same assay as above.
Summary of the method: as §1

| Binder | SPOT peptide array binding signal intensity |
| --- | --- |
| FSRRQSMDIPSKNRN | 313 |

What follows are binders tested against CaBbc1 in the same assay as above.
Summary of the method: as §1

| Binder | SPOT peptide array binding signal intensity |
| --- | --- |
| FSRRQSMDIPSKNRN | 384 |

The binders below were run against CaBem1-D1 in the same assay as above.
Summary of the method: as §1

| Binder | SPOT peptide array binding signal intensity |
| --- | --- |
| FSRRQSMDIPSKNRN | 686 |

These binders were tested against CaBzz1-D1 in the same assay as above.
Summary of the method: as §1

| Binder | SPOT peptide array binding signal intensity |
| --- | --- |
| FSRRQSMDIPSKNRN | 475 |

The binders below were run against CaBzz1-D2 in the same assay as above.
Summary of the method: as §1

| Binder | SPOT peptide array binding signal intensity |
| --- | --- |
| FSRRQSMDIPSKNRN | 308 |

These binders were tested against CaCyk3 in the same assay as above.
Summary of the method: as §1

| Binder | SPOT peptide array binding signal intensity |
| --- | --- |
| FSRRQSMDIPSKNRN | 25 |

What follows are binders tested against CaFus1 in the same assay as above.
Summary of the method: as §1

| Binder | SPOT peptide array binding signal intensity |
| --- | --- |
| FSRRQSMDIPSKNRN | 602 |

The binders below were run against CaHof1 in the same assay as above.
Summary of the method: as §1

| Binder | SPOT peptide array binding signal intensity |
| --- | --- |
| FSRRQSMDIPSKNRN | 0.5 |

What follows are binders tested against CaHse1 in the same assay as above.
Summary of the method: as §1

| Binder | SPOT peptide array binding signal intensity |
| --- | --- |
| FSRRQSMDIPSKNRN | 225 |

The binders below were run against CaLsb1 in the same assay as above.
Summary of the method: as §1

| Binder | SPOT peptide array binding signal intensity |
| --- | --- |
| FSRRQSMDIPSKNRN | 4 |

These binders were tested against CaLsb4 in the same assay as above.
Summary of the method: as §1

| Binder | SPOT peptide array binding signal intensity |
| --- | --- |
| FSRRQSMDIPSKNRN | 412 |

What follows are binders tested against CaMyo5 in the same assay as above.
Summary of the method: as §1

| Binder | SPOT peptide array binding signal intensity |
| --- | --- |
| FSRRQSMDIPSKNRN | 47.8 |

What follows are binders tested against CaNbp2 in the same assay as above.
Summary of the method: as §1

| Binder | SPOT peptide array binding signal intensity |
| --- | --- |
| FSRRQSMDIPSKNRN | 1460 |

Each binder was assayed against CaRvs167 in the same assay as above.
Summary of the method: as §1

| Binder | SPOT peptide array binding signal intensity |
| --- | --- |
| FSRRQSMDIPSKNRN | 96.7 |

The binders below were run against CaRvs167-3 in the same assay as above.
Summary of the method: as §1

| Binder | SPOT peptide array binding signal intensity |
| --- | --- |
| FSRRQSMDIPSKNRN | 1.75 |

Each binder was assayed against CaSho1 in the same assay as above.
Summary of the method: as §1

| Binder | SPOT peptide array binding signal intensity |
| --- | --- |
| FSRRQSMDIPSKNRN | 691 |

These binders were tested against CaSla1-D1-D2 in the same assay as above.
Summary of the method: as §1

| Binder | SPOT peptide array binding signal intensity |
| --- | --- |
| FSRRQSMDIPSKNRN | 982 |

What follows are binders tested against CaSla1-D3 in the same assay as above.
Summary of the method: as §1

| Binder | SPOT peptide array binding signal intensity |
| --- | --- |
| FSRRQSMDIPSKNRN | 552 |

The binders below were run against ScAbp1 in the same assay as above.
Summary of the method: as §1

| Binder | SPOT peptide array binding signal intensity |
| --- | --- |
| FSRRQSMDIPSKNRN | 74 |
